Source: the supplement of paper PMC6555819

These sequences were tested on THRa homodimer (NR concentration 90 nM) (assay: PBM binding z-score (relative to random genomic background probes); higher = stronger binding; sequences stand for … in GC…GCGATTGACAGCGTAGAATGAAGG).
Procedure, shortened: (§1)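 Binding buffer was PBS pH 7.4 with 2% milk, 0.02% Triton X-100, 1 mM DTT, 0.2 mg/mL BSA and 0.4 mg/ml salmon testes DNA. In it, ligand-free nuclear receptor dimers were incubated 1 h on custom Agilent 4×180K protein-binding microarrays carrying double-stranded probes. Antibodies against each partner (one per run) detected binding, and z-scores were calculated against random background probes after regression normalization of scanned fluorescence.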

Sequence	PBM binding z-score
ACTAGCAGGCCAAGTTTGGTTCACTCAAACAAAG	-0.294
CCTACTGGGCCATCACGTCATTGATATCAACGTT	0.107
ACTATTAGATGAGACGAGGGCAACCGATAGGTTG	0.659
GCTGATAGGTCAACTGATGGTCAGCTAAAGCTCG	-0.713
TCGAATAGGTTAGTCGGGGCATTCAGCCAACATA	0.0462
AGTCAAAGTCCAGGACGAGGTAACGTAAAGCACG	1.14
CCTTAAGGGTCACTCCAGGTTATAGCATCGGAGT	0.592
CAAACTAGGGCAAAGGTCAAAGTCGAGCCAACCA	0.591
TTACCAAGGTGAAGGTCGTTGGTCCCTCTGTAGA	1.1
CCTACTGGGCCCTTCAGAGGTCATTGATCATATG	1.18
CCTGCGAGGTCAATGGTCAGCTAAAGCAGCTCGC	2.37
CGAACTAGGTCAGCACAGGACAGTGAAGGATGAT	0.48
ATCTCTAGGTAACCAAGTTCAGGGAATGCCGAAC	0.87
CCTTACGGGTCACCCCAGGTTATAGCATCGGAGT	1.21
TCATATAGGTAAACAGGTGAAAGGCCGTAAGTTA	0.262
CCAAGTTGGTCAGGAGGTCACACACCGGATATGA	1.96
GCTCGGAGGACAAGGTCAGAGCCTTGTCCGTAGA	1.01
CCTCGGAGGACAACAGGAGGTCAGCGCTGCCAGA	1.31
CAAACTACGTCACCGGAAGGTCAAAGTCCGCATG	1.47
TCATATAGGTAAAAGGAGAAAGTCGGTGTGGTAA	-0.722

Sequence	PBM binding z-score
CGTCCAAGGTCAGAGAGGACAGTGAATGCCGAGT	2.08
GCTAGCATGCCATTTGGGTCACTCAATGACGGGC	0.874
GCTCGGAGGACAAGGTCAGAGCTTTGTCCGTAGA	1.13
ACTATTAGTTGAGACGAGGGCGACCGATAGGTTG	-0.4
TAGCCTAGGTCATGCGAGCCAGTATAGTGTCGGC	1.03
CTCGAAAGGTCGGTTGAGGTGCGTATACGGATAA	-0.208
TAGCCTAGGTCATTCATGGGCCAGTATAGAAAGC	0.289
TCTTGTAGATCAACAGAGGTTAAGAAAGTGCGCT	-0.186
TCTTGTAGATCAAGCAGGTTATGAAAGCCTGAGT	-0.815
AGAATGAGGTTACCAAAGCTCAGGGAAACGCTTG	0.864
CCTCGGAGGACAGACGGTCAGAGCTGTCCGCTTT	-0.156
CTCGAATGGTCGGTTGAGGTGAGTATACGGATAA	1.49
CGTCAAAGTTCAACTAAGGAAACGTAAAGCACGC	0.0826
CCTATTAGTTGACCACAAGGGCAACCGAAGCTCG	0.878
ATATGTAGGTTAAGGGTCATTCTGGTTGGTTCGC	1.75
GCTTGTAGATCAAGGTGAAGAAAGACTAAGCTAA	0.0567
TGAATGAGGTTATAAGATCAGTGAACGTTGCAAA	0.0121
TCTTGTAGATGAATAGAGGTTAAGAAAGTGCGCT	0.0374
GCAGACAGGTGAAACGCAGGTAACTCAAGGTGGC	-0.397
CATACAGGGTCAGCTAGGGCAGAGTAGGGACGGC	0.984

These sequences were tested on VDR homodimer (NR concentration 270 nM) in the same assay as above.
Procedure, shortened: as §1

Sequence	PBM binding z-score
ACTAGCAGGCCAAGTTTGGTTCACTCAAACAAAG	0.338
CCTACTGGGCCATCACGTCATTGATATCAACGTT	-0.136
ACTATTAGATGAGACGAGGGCAACCGATAGGTTG	0.77
GCTGATAGGTCAACTGATGGTCAGCTAAAGCTCG	-0.0716
TCGAATAGGTTAGTCGGGGCATTCAGCCAACATA	0.528
AGTCAAAGTCCAGGACGAGGTAACGTAAAGCACG	-0.089
CCTTAAGGGTCACTCCAGGTTATAGCATCGGAGT	2.55
CAAACTAGGGCAAAGGTCAAAGTCGAGCCAACCA	2.25
TTACCAAGGTGAAGGTCGTTGGTCCCTCTGTAGA	0.98
CCTACTGGGCCCTTCAGAGGTCATTGATCATATG	3.23
CCTGCGAGGTCAATGGTCAGCTAAAGCAGCTCGC	3.63
CGAACTAGGTCAGCACAGGACAGTGAAGGATGAT	-0.111
ATCTCTAGGTAACCAAGTTCAGGGAATGCCGAAC	2.84
CCTTACGGGTCACCCCAGGTTATAGCATCGGAGT	1.41
TCATATAGGTAAACAGGTGAAAGGCCGTAAGTTA	0.499
CCAAGTTGGTCAGGAGGTCACACACCGGATATGA	2.65
GCTCGGAGGACAAGGTCAGAGCCTTGTCCGTAGA	0.502
CCTCGGAGGACAACAGGAGGTCAGCGCTGCCAGA	1.13
CAAACTACGTCACCGGAAGGTCAAAGTCCGCATG	2.03
TCATATAGGTAAAAGGAGAAAGTCGGTGTGGTAA	0.471

Sequence	PBM binding z-score
CGTCCAAGGTCAGAGAGGACAGTGAATGCCGAGT	2.85
GCTAGCATGCCATTTGGGTCACTCAATGACGGGC	0.0275
GCTCGGAGGACAAGGTCAGAGCTTTGTCCGTAGA	0.705
ACTATTAGTTGAGACGAGGGCGACCGATAGGTTG	0.337
TAGCCTAGGTCATGCGAGCCAGTATAGTGTCGGC	0.235
CTCGAAAGGTCGGTTGAGGTGCGTATACGGATAA	0.626
TAGCCTAGGTCATTCATGGGCCAGTATAGAAAGC	0.945
TCTTGTAGATCAACAGAGGTTAAGAAAGTGCGCT	0.274
TCTTGTAGATCAAGCAGGTTATGAAAGCCTGAGT	-0.186
AGAATGAGGTTACCAAAGCTCAGGGAAACGCTTG	-0.0119
CCTCGGAGGACAGACGGTCAGAGCTGTCCGCTTT	-0.276
CTCGAATGGTCGGTTGAGGTGAGTATACGGATAA	0.136
CGTCAAAGTTCAACTAAGGAAACGTAAAGCACGC	3.88
CCTATTAGTTGACCACAAGGGCAACCGAAGCTCG	1.01
ATATGTAGGTTAAGGGTCATTCTGGTTGGTTCGC	4.43
GCTTGTAGATCAAGGTGAAGAAAGACTAAGCTAA	-0.307
TGAATGAGGTTATAAGATCAGTGAACGTTGCAAA	0.482
TCTTGTAGATGAATAGAGGTTAAGAAAGTGCGCT	0.264
GCAGACAGGTGAAACGCAGGTAACTCAAGGTGGC	-0.202
CATACAGGGTCAGCTAGGGCAGAGTAGGGACGGC	2.1
